# Data reported in ChEMBL document CHEMBL3988442, “University of Dundee, Small-Polar-MMV Screening Library” (2021).
# Hit rate of the full screen: of about 38,000 compounds, about 1,200 (3.2%) showed an effect of 50% or more. The median lay at about -58%. Many of the other results were omitted from the sample, so strong results are more common in it than they were.
# System: Plasmodium falciparum
# Assay: Calibr Malaria Delayed Death Assay SOP
# Type: functional, organism-based
# Design: scale not given: in the data most compounds retested in dose-response had high values
# Settings: concentration 4.99e-06 (unit not given; other assays of the set use mol/L)
row,SMILES,Percent Effect
1,Cc1cccnc1CC(C)Nc1ncc(C)c(N(C)C)n1 (stereo not drawn),44.79%
2,CCOCCCNC(=O)Cc1cccc(F)c1,-98.72%
3,Cc1cccc(NC(=O)C2CSc3ncc(C)c(=O)n3C2)n1 (stereo not drawn),-106.9%
4,Cn1nc(-c2ccccc2)c(Br)c1C(=O)O,-35.19%
5,CCOc1cccc(CNc2ccccc2Cl)c1O,-149%
6,O=C(c1cc2c(F)cccc2[nH]1)N1CCC(Nc2cccnn2)CC1,-107.1%
7,CC(C)CC(NCc1ccsc1)c1ccccn1 (stereo not drawn),58.77%
8,O=c1c(CN2CCSCC2)coc(O)c1CN1CCCC1,-11.49%
9,CCN(Cc1ccco1)C(=O)C1=NN(c2ccccc2)C(=O)CN1,59.42%
10,Cc1noc(C(C)NC(=O)[C@@H](C)NC(=O)OC(C)(C)C)n1 (stereo partly drawn),-163.7%
11,Cc1ccccc1-c1cc(NC(=O)CC(C)C)n(CCO)n1,-65.33%
12,CN(C)CC1(O)CCN(S(=O)(=O)c2ccc(Cl)cc2)C1 (stereo not drawn),40.17%
13,NC(=O)CN(CC(=O)NCc1cccc(Cl)c1)C1CCCC1,-61.22%
14,Nc1ncncc1-c1noc([C@@H]2CCCN2CCCc2ccccc2)n1,-66.01%
15,O=C(O)C(F)(F)F.c1cncc(N2CCC3(CCCN(c4ccncc4)C3)CC2)c1,46.04%
16,Cc1n[nH]c(C)c1CNc1nc(-c2ccco2)nc2c1CCNCC2,17%
17,Cc1cc(N(C)CCCn2cccn2)nc(N)n1,23.74%
18,CN(C)CC1(O)CCCN(c2noc(-c3ccccc3)n2)CC1 (stereo not drawn),-4.701%
19,Fc1ccc(CN2CCC3(CC2)CN(c2ccccn2)CCO3)cc1.O=C(O)C(F)(F)F.O=C(O)C(F)(F)F,46.67%
20,Cc1c(C(C)NCC2CCCC2)cnn1-c1ccc(F)cc1F (stereo not drawn),70.86%
21,CN(C)[C@@H]1CCN(c2ncccn2)[C@H]1Cc1ccncc1.O=C(O)C(F)(F)F.O=C(O)C(F)(F)F,-10.95%
22,CC(=O)N1CCC(C(=O)NCc2ncc(-c3ccccc3)o2)CC1,-123.2%
23,CC(NC(=O)N1CCNC(=O)CC1)c1c(F)cccc1Cl (stereo not drawn),-91.59%
24,COCCN(C)C[C@@H]1CN(C(=O)NC2CCCCC2)C[C@@H]1CO,-45.61%
25,c1ccn2c(C3CCCN(c4ncnc5c4CCNC5)C3)nnc2c1 (stereo not drawn),74.94%
26,O=C(Cc1c[nH]c2ncccc12)NCC(O)c1ccsc1 (stereo not drawn),-112.4%

row,SMILES,Percent Effect
1,NC(=O)N1CCCC(C(=O)NCc2ccccc2OC(F)(F)F)C1 (stereo not drawn),-135.5%
2,CN(C)CC1COCCN1C(=O)C1(c2cccs2)CCCC1.O=CO (stereo not drawn),30.77%
3,Oc1ccc(Cl)cc1CNCc1ccccc1C(F)(F)F,63.6%
4,Cc1cc(C)cc(NC(=O)CC2CN(Cc3ccccc3)CCO2)c1 (stereo not drawn),-128.2%
5,CNCc1cc(F)ccc1Oc1ccc(F)cc1,15.63%
6,Cc1cc(C[C@@H]2CCC[C@H]2NCc2c[nH]nc2-c2ccccc2)on1.O=C(O)CC(O)(CC(=O)O)C(=O)O,55.35%
7,CCS(=O)(=O)N1CCCn2nnc(CNC(C)=O)c2C1,-63.27%
8,COCCCNC(=O)c1c[nH]c2ccc(OC)cc12,-47.08%
9,Cc1nc(COC[C@@]23CCC[C@@H]2CN(Cc2nccs2)C3)cs1.O=C(O)C(F)(F)F,-17.19%
10,Cc1cccc2c1OCCCC2NCc1nnc2n1CCCCC2 (stereo not drawn),-75.07%
11,O=C(NCCN1CCCCC1)c1nc(-c2cccc3[nH]ccc23)no1,15.88%
12,OC1(CNCc2ccc(F)c(C(F)(F)F)c2)CCOC1 (stereo not drawn),-5.548%
13,CCCNC(=O)NC(=O)CNC(C)(C)c1ccc2c(c1)OCO2,-45.43%
14,O=C1NCCCC12CCN(Cc1ccc(SC3CCCCC3)o1)C2 (stereo not drawn),54.2%
15,Fc1ccc(CN2CCOCC3(CCN(Cc4nccs4)C3)C2)cc1.O=C(O)C(F)(F)F.O=C(O)C(F)(F)F (stereo not drawn),-2.709%
16,CCN1CCN(C2CCN(Cc3nnc(C(C)C)o3)CC2)C1=O,-127.6%
17,CN1CCC(C(=O)N2CCN(Cc3cccc(Cl)c3)CC2)CC1=O (stereo not drawn),-101.4%
18,Cc1ccc(CN(C)C(=O)CCn2c(=O)n(C)c3ccccc32)o1,-119.3%
19,CN(C)Cc1nnc2n1CCN(Cc1ccccn1)CC2,-1.592%
20,CCOC(=O)C1(CCOC)CCN(Cc2nccn2CC)CC1,-18.48%
21,Cc1cnc(C(=O)N(CCN(C)C)Cc2ccc(Cl)cc2)cn1,-38.51%
22,O=C(CN1CC(c2ccccc2)CC1=O)N1CCN(c2nccs2)CC1 (stereo not drawn),-33.46%
23,N#Cc1cccc(CS(=O)(=O)NCC(O)Cc2ccccc2)c1 (stereo not drawn),-10.83%
24,Cc1cc2nc(C(C)C)cc(N3CCC(O)CC3)n2n1,-114.9%
25,CC(NCCCc1cnn(C)c1)c1ccc(Cl)s1 (stereo not drawn),14.15%
26,O=C(O)C(F)(F)F.O=C(c1c[nH]cn1)N1CCC(F)(F)C2(CCN(c3cccc(F)c3)C2)C1 (stereo not drawn),85.76%

row,SMILES,Percent Effect
1,N#Cc1ccc(NCC(O)c2ccco2)c(C(F)(F)F)c1 (stereo not drawn),-33.98%
2,COCC1CN(CCOc2ccc(Cl)cc2)Cc2c1cnn2C.O=C(O)C(F)(F)F.O=C(O)C(F)(F)F (stereo not drawn),-4.236%
3,Cc1cnn(CCNCc2nccn2Cc2ccccc2)c1,81.96%
4,COCCN(CC1CCCN(C2Cc3ccccc3C2)C1)C(=O)COC (stereo not drawn),37.76%
5,CCOCCNCC1CCN(CCO)CC1,-86.72%
6,CCN1CCCC(O)(CN(C)Cc2ccccc2F)C1 (stereo not drawn),56.49%
7,CNC(=O)NC(C)c1c(F)cccc1Cl (stereo not drawn),-107.4%
8,O=C1CCCN1Cc1ncn2c1CN(C(=O)C1CC=CC1)CCC2,-7.909%
9,CN(C)C(=O)C1(Oc2ccc(Cl)cc2)CCNCC1,48.49%
10,N#Cc1ccc(CNC(=O)NC2CCN(c3ncccn3)CC2)cc1,-82.81%
11,CC(NCc1ccc(OCC(N)=O)cc1)c1ccc(Cl)cc1.Cl (stereo not drawn),12.76%
12,CCc1cc(C(=O)N2CC[C@@H](c3ccc4ccccc4c3)[C@H](O)C2)[nH]n1,17.14%
13,N#CC1COCCN1C(=O)c1ccc2cc[nH]c2c1 (stereo not drawn),-76.07%
14,Cc1cncc(C2CCCN(C(=O)c3cn(C)nc3C)C2)n1 (stereo not drawn),-35.12%
15,Cc1nc2c(N3CCN(Cc4ccccc4)CC3)nc(N)nc2n1C,-81.58%
16,Cc1ccc(OCC(C)NS(=O)(=O)Cc2ccon2)cc1 (stereo not drawn),-50.51%
17,Cn1cc(CN2C[C@@H]3CCC[C@@H](OCc4cccnc4)[C@@H]3C2)cn1,-83.15%
18,Cn1ccc2ccc(C(=O)N3CCN(C(=O)OC(C)(C)C)CC3)cc21,4.042%
19,Cc1cccc(CNCC2COC3(CCCCC3)O2)c1C (stereo not drawn),-23.41%
20,CCS(=O)(=O)N1CCC2(CN(Cc3ccc(C)o3)C2)C1,-57.27%
21,CN1CCCC1c1ccc(C(=O)Nc2c3c(nn2C)CCC3)s1 (stereo not drawn),-68.39%
22,CCSc1ccccc1C(=O)NCCN1CCC(c2cccs2)CC1,28.22%
23,COCCN1CCCCC12CC(=O)N(c1cccc(C#N)c1)C2.O=C(O)C(F)(F)F (stereo not drawn),-143.4%
24,Cc1ccc(-c2cc(C(=O)NCCCc3csc(N)n3)[nH]n2)s1,65.08%
25,Cc1cc(CN(C)CC2CCCN(CCc3ccc(Cl)cc3)C2)[nH]n1 (stereo not drawn),-73.95%
26,Clc1cc(NCc2ncc[nH]2)nc2[nH]ccc12,-55.12%

row,SMILES,Percent Effect
1,COc1ccc(C)cc1CC(=O)NC1(C#N)CCOCC1,-117.4%
2,CCCn1ncc(CN2CCCCC2CCCOC)c1C (stereo not drawn),-4.874%
3,Cc1cccc2c(CCNC(=O)[C@H](N)c3ccccc3)c[nH]c12,61.63%
4,c1ccc(Cc2n[nH]c(C3CCOC3)n2)cc1 (stereo not drawn),-53.42%
5,CCCN(C(=O)CN1CCn2c(nnc2C2CC2)C1)C1=CCCCC1,-109.1%
6,CNC(=O)c1cc2c(nc1NCC1CC1)CCN(c1ncccn1)CC2,-64.19%
7,CC(NC(=O)Cn1ccc2sccc2c1=O)c1ccccc1 (stereo not drawn),-76.67%
8,CC(C)c1ncc2c(n1)CN(CCCc1nc3ccccc3o1)CC2,69.07%
9,O=C(NCc1ccccc1)NCC1CCN(Cc2ccsc2)CC1,-54.93%
10,Cc1cc(N(C)CC2COc3ccccc3O2)nc(N)n1 (stereo not drawn),46.69%
11,CC(C)[C@H]1CN(c2ccnc(N)n2)C[C@@H]1NC(=O)C1(C#N)CCOCC1,-66.36%
12,Cc1oc(-c2cc(F)cc(F)c2)nc1CN1C[C@@H](C)NC[C@@H]1C,59.48%
13,CS(=O)(=O)CCCNC1(c2cccc(F)c2)CC1,-29.12%
14,Cc1cc(CN2CCC(c3nccn3C(C)C)CC2)ccc1F,18.24%
15,CCN(CC)c1ccc(-c2ccc(C)c(S(N)(=O)=O)c2)nn1,-97.64%
16,COc1ccc(NS(=O)(=O)CC2=NC(=O)n3cccc3C2=O)cc1Cl,-78.67%
17,CC(C)CC(C)NCc1cccnc1N1CCN(c2ccccn2)CC1 (stereo not drawn),55.01%
18,Cc1ccsc1CN(C)Cn1nccc1-c1cccnc1,-75.2%
19,CC(C)N(C)CCC(=O)N1CCCC(c2ccc(C(=O)O)cc2)C1 (stereo not drawn),-175.3%
20,Cc1occc1C(=O)N1CCOCC2(CCN(C3CCOCC3)C2)C1.O=C(O)C(F)(F)F (stereo not drawn),-32.59%
21,O=C(CCc1ccccc1)N1CCCCC1Cn1cccn1 (stereo not drawn),-77.88%
22,COCC(=O)NCC1CCN(Cc2ccsc2)CC1,-175%
23,CCOc1ccc2[nH]c3c(N(C)CC4OCCO4)ncnc3c2c1,-160.2%
24,Cc1ccc2nc(C3CCCN3C(=O)c3cc(=O)[nH]c(=O)[nH]3)[nH]c2c1 (stereo not drawn),-24.73%
25,Nc1cc(N2CCCC(COc3ccc(F)cc3)C2)ncn1 (stereo not drawn),-4.598%
